# Out of some 320,000 compounds screened, about 1,300 (0.41%) were called active. Roughly 3% stayed inconclusive and do not appear here. No rule for the calls is given here. These entries were drawn from the full list. Potency and affinity values are given separately.
# Assay: growth inhibition of non-replicating M. tuberculosis (AID 488890);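 also: plate controls were DMSO cells for no effect and high antibiotic wells for full effect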
# Settings: Mycobacterium tuberculosis non-replicating, at 25 µM, stronger effect = higher value
row,Structure (SMILES),inhibition
1,CCN(C(=O)c1c(-c2ccccc2)noc1C)c1ccccc1,-7.88%
2,COc1ccc(CC(=O)Nc2cc(C)on2)cc1OC,-12.5%
3,COc1ccc(C(=O)Nc2cc(C(=O)O)cc(C(=O)O)c2)cc1Cl,1.97%
4,Cc1sc(NC(=O)C2CC=CCC2C(=O)O)c(C(=O)OC(C)C)c1C (stereo unspecified),24.5%
5,C=CCn1c(=O)c(C(=O)Nc2ncccc2O)c(O)c2ccccc21,27.2%
6,CCn1c(=O)c(C(=O)Nc2ccccc2)c(O)c2ccccc21,23%
7,C=CCn1c(=O)c(C(=O)Nc2ccc(C)cc2)c(O)c2ccccc21,-32%
8,CC(C)Cn1c(=O)c(C(=O)Nc2cnccn2)c(O)c2ccccc21,-0.18%
9,C/C(=N\OCC(=O)OCC(=O)Nc1cc(S(C)(=O)=O)ccc1Cl)c1ccc2c(c1)OCO2,7.45%
10,Cc1ccccc1NC(=O)c1ccc(Cl)c(NC(=O)c2cccnc2)c1,-8.32%
11,C[C@H](NC(=O)OC(C)(C)C)c1nnc(SCC(=O)Nc2cccc(Cl)c2)o1,16.3%
12,O=C(COc1ccccc1)N=C1SC2CS(=O)(=O)CC2N1c1cccc(F)c1 (stereo unspecified),1.19%
13,CC(=O)Oc1ccc2c(=O)c(-c3ccccc3)coc2c1,15.7%
14,COc1ccc2c(=O)c(-c3ccccc3)coc2c1,12.5%
15,CCCOc1ccc2c(C)c(CC(=O)OC)c(=O)oc2c1,3.51%
16,CC(C)Oc1ccc2c(=O)c(-c3ccccc3)coc2c1,22.2%
17,CCc1c(C)c2ccc(OCC(N)=O)cc2oc1=O,10.3%
18,CCOc1ccc2c(=O)c(Oc3ccccc3)c(C)oc2c1,57%
19,Cc1oc2cc(OC(C)C(=O)O)ccc2c(=O)c1Oc1ccccc1 (stereo unspecified),-10.2%
20,CCN(CC)C(=O)Oc1ccc2c(=O)c(-c3ccccc3)coc2c1,62.3%
21,CCN(CC)C(=O)CN(c1ccc(Cl)cc1)S(=O)(=O)c1ccccc1,3.57%

row,Structure (SMILES),inhibition
1,NS(=O)(=O)c1ccc(NC(=O)c2cccc(Cl)c2)cc1,-6.52%
2,Cc1ccc(SCCC(=O)Nc2ccccc2C(=O)NC2CCCCC2)cc1,-25.9%
3,Cc1cc(C)c(NC(=O)CN(C)S(=O)(=O)c2ccc3c(c2)n(C)c(=O)c(=O)n3C)c(C)c1,-2.46%
4,C=CCN1CC(O)=C(c2ccccc2)C1=N,-5.76%
5,CN(C)C(=O)CSc1nnc(-c2cccnc2)n1-c1ccccc1,-19.8%
6,Cc1ccc2ncnc(Nc3ccc(C)c(C)c3)c2c1,17.8%
7,O=C(OCC#CCSc1nnc(-c2cccc3ccccc23)o1)c1cc2ccccc2o1,71.3%
8,NC(=O)CSc1nnc(-c2ccncc2)o1,1.06%
9,CC(=NNC(=O)CSc1nc2ccccc2o1)c1ccco1,13.5%
10,O=C(CSc1nc2ccccc2o1)N1CCN(C(=O)c2ccco2)CC1,7.29%
11,O=C(COC(=O)c1ccco1)Nc1nnc(-c2ccccc2)o1,4.16%
12,Cc1ccc(-c2nnc(COC(=O)c3ccco3)o2)cc1,60.2%
13,O=C(OCc1nnc(-c2ccccc2)o1)c1ccco1,76.9%
14,COc1ccc(-c2nnc(SCC(=O)c3cccs3)o2)cc1,63.8%
15,N#Cc1ccc(-c2ccc(F)cc2)nc1Oc1ccccc1,2.75%
16,Cc1onc(-c2c(Cl)cccc2Cl)c1C(=O)NNc1ccccc1,77.8%
17,CCC(CC)c1nnc(NC(=O)CS(=O)(=O)c2ccccc2)s1,-1.72%
18,COCCOC(=O)c1c(NC(=O)CN2CCCc3ccccc32)sc(C(N)=O)c1C,22.6%
19,COc1ccc(N(CC(=O)NC2CCCC2)C(=O)c2ccc(N3CCCCC3)nc2)cc1,11%
20,Cc1nnc(NC(=O)c2cc3ccccc3o2)s1,16.8%
21,O=C(NNC(=O)c1cc2cc(Br)ccc2oc1=O)c1ccc(O)cc1O,23.6%

row,Structure (SMILES),inhibition
1,Cc1cccnc1NC(=O)c1cc2ccccc2oc1=O,66.8%
2,CCCc1nnc(NC(=O)c2cc3ccccc3o2)s1,16.7%
3,CC(C)c1nnc(NC(=O)c2cc3ccccc3o2)s1,-9.61%
4,COCc1nnc(NC(=O)c2cc3ccccc3o2)s1,8.81%
5,c1cc2c3c(cccc3c1)NC(c1ccc3c(c1)OCO3)N2,12.1%
6,CC1(C)Cc2c(c(-c3ccccc3)nc(N3CCOCC3)c2C(N)=O)CO1,0.34%
7,CCCOc1ccc(-c2c(C(=O)N/N=C/c3ccc(OCC)cc3)nnn2-c2nonc2N)cc1,8.95%
8,COc1ccc(NC(=O)CSc2ccc3nnc(-c4ccccn4)n3n2)cc1OC,-12%
9,COc1ccc2[nH]c(CN3CCC(CO)(CCOc4ccccc4)CC3)c(C)c2c1,48.7%
10,Cc1nn(C)cc1CN1CCC(CO)(CCOc2ccccc2)CC1,-0.6%
11,COc1ccc(OC)c(C(=O)NC2CCSc3ccccc32)c1 (stereo unspecified),3.7%
12,O=C(Nc1cccc(NC(=O)C2CC3CCCC(C2)C3=O)n1)C1CC2CCCC(C1)C2=O (stereo unspecified),28.2%
13,Cc1cc(Cl)ccc1N=c1ssnc1Cl,19.9%
14,Cc1ccc(N=c2ssnc2Cl)cc1,77.3%
15,Cn1nc(C(=O)NCc2cccs2)c2ccccc2c1=O,40.9%
16,Cc1c(C(=O)O)sc2ncn(C)c(=O)c12,-3.22%
17,COC(=O)c1sc2ncn(-n3c(C)ccc3C)c(=O)c2c1C,5.25%
18,COc1cccc(NS(=O)(=O)c2nc3nc(C)cc(C)n3n2)c1,-24.1%
19,Cc1cc(C)n2nc(S(=O)(=O)NC(C)(C)C)nc2n1,-0.21%
20,COc1ccc(OCC(=O)N(C)CC2COc3ccccc3O2)cc1 (stereo unspecified),27.1%
21,COCc1nnc(NC(=O)c2cccc(NC(=O)C(C)C)c2)s1,-15.2%

row,Structure (SMILES),inhibition
1,Cc1ccc(C(=O)N/C(=C\c2cccc([N+](=O)[O-])c2)C(=O)NC(Cc2ccccc2)C(=O)O)cc1 (stereo unspecified),4.43%
2,Cc1ccc(N/C(N)=N/c2nc(C)cc(C)n2)cc1,7.73%
3,CC(=O)Nc1ccc(N/C(N)=N/c2nc(C)cc(C)n2)cc1,-1.18%
4,CC(C)(C)NC(=O)C(=O)NNC(=O)c1ccccc1,10.8%
5,CC(C)(C)c1ccc(C(=O)NNC(=O)c2ccc(Cl)cc2)cc1,-14.5%
6,O=C(CCC(=O)c1ccc(Br)cc1)Nc1cccnc1,40.4%
7,CCN(CC(=O)NC(C)C)C(=O)[C@@H](NC(=O)c1ccco1)C(C)C,-7.65%
8,CCCC(O)(CCC)C(=O)NNc1ccccc1,23.3%
9,CCCCC(O)(CCCC)C(=O)NNc1ccccc1,36.2%
10,Cc1ccc(-c2nnc(SCC(=O)NCC3CCCO3)n2C)cc1 (stereo unspecified),-16.4%
11,Cc1ccnc2nc(C(=O)Nc3nnc(-c4ccc(Cl)cc4)o3)nn12,2.05%
12,NC(=O)c1oc2ccccc2c1NC(=O)c1nc2ccccc2s1,5.47%
13,CC(C)(C)C(=O)Nc1nnc(-c2ccncc2)o1,1.94%
14,Cc1ccccc1C(=O)Nc1nnc(-c2ccncc2)o1,30.5%
15,O=C(Nc1nnc(-c2ccc(Cl)cc2)o1)Nc1ccccc1Cl,-7.45%
16,O=C(Nc1nnc(-c2ccc(Cl)cc2)o1)c1ccc(N2C(=O)CCC2=O)cc1,-7.34%
17,O=C(Nc1nnc(-c2ccc(Cl)cc2)o1)NC1CCCCC1,-11.6%
18,O=C(Nc1nnc(-c2ccc(Cl)cc2)o1)Nc1ccccc1F,11.3%

# — PubChem BioAssay AID488890 (Southern Research Specialized Biocontainment Screening …, 2010)
